High-throughput results: PubChem, Broad Institute
aSyn UTR act – Activators via SNCA 5'UTR binding, MLPCN | alpha-synuclein 5'UTR reporter, activators screen | activity score, % (tested at 7.5 µM), hits read low | 300,000 tested, 7.1% active | AID 1814; in the data active = activity score below about -60%
Large screens that a line does not name were inactive. Only a sample is shown.

CCOC(=O)c1c(C)[nH]c(C(=O)CN2C(=O)NC3(CCCC3)C2=O)c1C	aSyn UTR act -67
Cc1nc(NC(=O)c2cnccn2)ccc1Br	aSyn UTR act -101
COc1cccc2cc(C(=O)NCc3ccccc3Cl)c(=O)oc12	aSyn UTR act -100.7
C/C(=N/Nc1nc(C)cc(-c2ccccc2)n1)c1ccco1	aSyn UTR act -76
O=c1c2ccccc2nc(/C=C/c2c[nH]c3ccccc23)n1CCO	aSyn UTR act -160
NNc1nc(-c2ccccc2)nc2sc3c(c12)CCCC3	aSyn UTR act -65.4
CCCCCc1nc2c(C#N)c(-c3ccc(Cl)cc3)ccn2n1	aSyn UTR act -64.6
O=C(Nc1ccccc1-c1ccccc1)C12CC3CC(CC(C3)C1)C2	aSyn UTR act -78
Cc1ccc(NC(=O)CSCc2ccc(F)cc2)cc1	aSyn UTR act -81.4
CC1CCN(Cc2nc(-c3ccccc3)no2)CC1	aSyn UTR act -190.3
Cc1csc(SCC(=O)Nc2ccc3c(c2)OCCO3)n1	aSyn UTR act -67
CC(C)(C)OC(=O)N/N=C/c1cccc([N+](=O)[O-])c1	aSyn UTR act -129
COc1cc(SC)ccc1C(=O)OCC(=O)NC1CCCC1	aSyn UTR act -93.7
CSC1=NC(C)(C)C=C(/C=C/c2ccc(Cl)cc2)N1	aSyn UTR act -96
COC(=O)c1ccc(-c2ccc(Cl)cc2)nc1C	aSyn UTR act -126
O=C(Nc1ccccn1)c1ccc(C(=O)c2ccccc2)cc1	aSyn UTR act -108
CCCCOC(=O)Nc1ccc(N2CCCCC2)cc1	aSyn UTR act -158
Cc1ccc(NC(=O)c2ccccc2F)nc1	aSyn UTR act -88
Cc1nc2ccccc2c(=O)n1/N=C/c1ccccc1Cl	aSyn UTR act -91
CCCCc1nnc(NC(=O)c2oc3ccccc3c2C)s1	aSyn UTR act -96
CCCC(=O)NC(=S)Nc1ccc(C(C)=O)cc1	aSyn UTR act -83.5
COc1ccc2occ(C(=O)c3cccs3)c2c1	aSyn UTR act -242
Cc1ccc(NC(=O)NCc2c(C)nn(C)c2C)cc1Cl	aSyn UTR act -157
CCN/N=C(\Cc1nc2ccccc2[nH]1)c1ccccc1	aSyn UTR act -138
CN1CCN(c2ccc(C(=O)c3ccc(F)cc3)cc2)CC1	aSyn UTR act -133.0
C=CCNC(=O)C1CC(=O)N(c2ccc(OCc3ccccc3Cl)cc2)C1 (stereo unspecified)	aSyn UTR act -111
Cc1ccc(NC2=C(Cl)C(=O)c3ccccc3C2=O)cc1	none
O=C(NC1CC1)c1cccc(Nc2ccc(-c3ccc4c(c3)OCCO4)nn2)c1	aSyn UTR act -145
CC(C)(C)C(=O)N1CCc2cc(-c3csc(N)n3)ccc21	none
COC(=O)c1ccccc1NC(=O)CC(=O)Nc1ccccc1C(=O)OC	aSyn UTR act -63.5
O=C(C1CCCN(c2ncnc3c2nc2n3CCCCC2)C1)N1CCN(c2ccccc2)CC1 (stereo unspecified)	aSyn UTR act -148
CC(=O)N(Cc1ccco1)c1nc(C(=O)Nc2ccc(Cl)cc2)c(C)s1	aSyn UTR act -105
CCC(Sc1nc2ccccc2c(=O)[nH]1)C(=O)Nc1ccc(C(C)=O)cc1 (stereo unspecified)	aSyn UTR act -79
COc1cc2nc(CN(C)Cc3ccc(OC)c(OC)c3OC)[nH]c(=O)c2cc1OC	aSyn UTR act -90
S=C(Nc1ccccc1)Nc1ccc2cn[nH]c2c1	aSyn UTR act -75
O=C(CSc1ccccn1)Nc1ccc2c(c1)oc1ccccc12	aSyn UTR act -122.4
CCn1nnc(NC(=O)c2ccc(-c3ccccc3[N+](=O)[O-])o2)n1	aSyn UTR act -89.5
O=C(NCC(=O)N1CCc2ccccc2C1)c1ccccc1Cl	aSyn UTR act -101
Nc1c(-c2ccc(Cl)cc2)cnn1-c1ccccc1	aSyn UTR act -180.5
Cc1ccc2nc(C(O)C(O)c3nc4ccc(C)cc4[nH]3)[nH]c2c1 (stereo unspecified)	aSyn UTR act -159
Cc1cccc(/C=N/NC(=O)c2ccc(Br)cc2)c1	aSyn UTR act -90
O=C(NCc1ccco1)c1cc2cc3ccc(Cl)cc3nc2o1	aSyn UTR act -61.9
Cc1ccc(-c2noc(CN3CCOCC3)n2)cc1	aSyn UTR act -87
Cn1c(SCC(=O)Nc2ccccc2F)nnc1-c1cccs1	aSyn UTR act -78
Cc1nc2sc(C(=O)OC(C)C)c(N)c2c(C)c1C	aSyn UTR act -189.9
COc1nc(Nc2nc3ccccc3c(=O)[nH]2)nc2ccc(C)cc12	none
CCC(N=c1cc(-c2ccc(OC)cc2)oc2ccc(C)cc12)C(=O)O (stereo unspecified)	aSyn UTR act -120
Cc1ccc(-c2cnn(-c3ccccc3)c2N)cc1	aSyn UTR act -69.4
O=C(CSCc1ccccc1)Nc1cccc(F)c1	aSyn UTR act -127
COc1ccc2cc(C(=O)N(C)Cc3ccccc3)[nH]c2c1	aSyn UTR act -86
COc1ccccc1CNC(=O)Cc1ccccc1	aSyn UTR act -77
COc1ccc(OCc2cc(C(=O)NC(C)Cn3cncn3)no2)c(Cl)c1 (stereo unspecified)	aSyn UTR act -62.0
COCCCNC(=O)C(=O)Nc1ccc2c(c1)N(S(=O)(=O)c1cccs1)CCC2	none
Cc1[nH]c(=O)c(C(=O)/C=C/c2ccccc2F)c2c1CCCC2	aSyn UTR act -364
c1ccc2oc(-c3csc(NCC4CCCO4)n3)cc2c1 (stereo unspecified)	aSyn UTR act -110
C/C(=N\N1C(=O)c2ccccc2NC1c1ccco1)c1ccccc1O (stereo unspecified)	none
COc1cccc(CN=C2Nc3ccccc3CS2)c1	aSyn UTR act -142
Cc1noc(C)c1-c1nnc(-c2ccc(OC(F)(F)F)cc2)o1	aSyn UTR act -69
O=C1c2ccc3c4c(ccc(c24)C(=O)N1c1cccc(O)c1)C(=O)N(c1cccc(O)c1)C3=O	none
OCCc1ccc(-c2ccc(Cl)cc2)o1	aSyn UTR act -65.1
O=C(Nc1nc2ccccc2s1)c1ccc(Cl)s1	aSyn UTR act -170.3
C/C(=N\NC(=O)OC(C)(C)C)c1ccccc1Br	aSyn UTR act -84.4
O=C(Nc1ccccc1)c1nnsc1S(=O)c1ccc(Cl)cc1 (stereo unspecified)	aSyn UTR act -103
CCOC(=O)c1[nH]cnc1N=Nc1c(O)ccc2ccccc12	none
Cn1cccc1-c1nc2ccc(NC(=O)c3ccccc3)cc2[nH]1	aSyn UTR act -124
CCOc1ccc(NC(=O)c2cccnc2C(=O)O)cc1	aSyn UTR act -108.8
CC(C)(C)S(=O)(=O)c1cnc(-c2ccc(Cl)cc2)nc1N	aSyn UTR act -114
Cc1ccc(NC(=O)Nc2ccc([N+](=O)[O-])cc2)nc1	aSyn UTR act -113
Oc1ccc(Br)cc1/C=N/N1CCCCC1	aSyn UTR act -221
O=C1C=C(c2cc3ccccc3s2)CCC1	aSyn UTR act -86
CC(C)=CC(=O)Nc1nc2ccc([N+](=O)[O-])cc2s1	aSyn UTR act -83
COc1ccc(/C=C2\SC(=O)N(CCC(=O)N(C)C3CCS(=O)(=O)C3)C2=O)cc1 (stereo unspecified)	aSyn UTR act -84
O=[N+]([O-])c1ccc(-c2nnc(S)n2-c2ccccc2)cc1	aSyn UTR act -95
COc1ccccc1CN=C1Nc2ccccc2CS1	aSyn UTR act -149
c1ccc(CSc2nnnn2-c2ccc3c(c2)OCCO3)nc1	aSyn UTR act -71
CC(=O)Nc1ccc(NC(=O)c2cc(-c3ccc(C)c(C)c3O)n[nH]2)cc1	aSyn UTR act -170
Cc1ccccc1C(=O)NCCSc1ccccc1	aSyn UTR act -111
O=C(Nc1ccc(OCC(F)(F)C(F)F)c(C(F)(F)F)c1)c1ccccc1	aSyn UTR act -101
